Measured values taken from PubChem BioAssay (NCATS).
Records with an inconclusive call do not appear. Entries that show only a call come without a potency. Active and inactive are the calls of the source. Calls come from the whole dose curve; as a rule, active = well fitted curve in the direction sought with a large enough effect; inconclusive = small, poorly fitted or top-dose-only effect, or another doubt; inactive = no such curve, though single readings can be large; an effect the other way counts as inactive or inconclusive.

What was measured:
[1] = qHTS of pediatric cancer cell lines to identify multiple opportunities for drug repurposing: Primary screen for NB1643 cells (AID 1347099); conditions: NB1643 neuroblastoma viability, CellTiter-Glo luminescence, 48 h; series mostly up to 46 µM; note: nearly all actives have a fitted effect of over 50% in size; note: potency is the fitted concentration of half-maximal effect
Procedure, shortened: (§1)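 Readout: CellTiter-Glo luminescence, 48 h treatment. Controls DMSO (neutral) and bortezomib 2.3 µM final (positive). Potency and efficacy taken from primary-screen concentration-response curves.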

[2] = qHTS of pediatric cancer cell lines to identify multiple opportunities for drug repurposing: Primary screen for OHS-50 cells (AID 1347103); conditions: OHS-50 osteosarcoma viability, CellTiter-Glo luminescence, 48 h; series mostly up to 57.3 µM; note: nearly all actives have a fitted effect of over 40% in size; note: potency is the fitted concentration of half-maximal effect
Procedure, shortened: (§2)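 Cells (500-1,000/well) rested 5 h, then received compounds for 48 h; metabolically active cells were measured by CellTiter-Glo luminescence. Final concentrations spanned up to 46 µM (MIPE, 11-point) or 0.59 nM-46 µM (NPC, 8-point) in primary screens, 11-point in follow-ups.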

[3] = qHTS of pediatric cancer cell lines to identify multiple opportunities for drug repurposing: Primary screen for MG 63 (6-TG R) cells (AID 1347105); conditions: MG 63 (6-TG R) viability, CellTiter-Glo, 48 h; series mostly up to 46 µM; note: nearly all actives have a fitted effect of over 50% in size; note: potency is the fitted concentration of half-maximal effect
Procedure, shortened: as §1

[4] = qHTS of pediatric cancer cell lines to identify multiple opportunities for drug repurposing: Primary screen for control Hh wild type fibroblast cells (AID 1347106); conditions: Hh wild-type fibroblast viability, CellTiter-Glo luminescence, 48 h; series mostly up to 46 µM;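 note: a drop in luminescence marks cytotoxicity and a rise apparent proliferation; nearly all actives have a fitted effect of over 55% in size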
Procedure, shortened: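 Cells (500-1,000/well) in growth media were settled 5 h at 37 degrees C, then given compounds for 48 h. Viability was read as CellTiter-Glo luminescence. Primary runs used MIPE at 11 points (0.78 nM-46 µM) and NPC at 8 points (0.59 nM-46 µM); follow-ups used 11 points.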

[5] = qHTS of pediatric cancer cell lines to identify multiple opportunities for drug repurposing: Primary screen for Rh18 cells (AID 1347102); conditions: Rh18 rhabdomyosarcoma viability, CellTiter-Glo luminescence, 48 h; series mostly up to 46 µM; note: nearly all actives have a fitted effect of over 65% in size; note: potency is the fitted concentration of half-maximal effect
Procedure, shortened: (§3)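 Viability after 48 h compound treatment at 37C, 500-1,000 cells/well, read as ATP luminescence with CellTiter-Glo. Primary screens used 11-point (MIPE, 0.78 nM-46 µM) or 8-point (NPC, 0.59 nM-46 µM) final concentrations; follow-up screens used 11-point dilutions.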

[6] = qHTS of pediatric cancer cell lines to identify multiple opportunities for drug repurposing: Primary screen for Rh30 cells (AID 1347107); conditions: Rh30 rhabdomyosarcoma viability, CellTiter-Glo luminescence, 48 h; series mostly up to 46 µM; note: nearly all actives have a fitted effect of over 75% in size; note: potency is the fitted concentration of half-maximal effect
Procedure, shortened: as §3

[7] = qHTS of pediatric cancer cell lines to identify multiple opportunities for drug repurposing: Primary screen for RD cells (AID 1347104); conditions: RD rhabdomyosarcoma viability, CellTiter-Glo luminescence, 48 h; series mostly up to 46 µM; note: nearly all actives have a fitted effect of over 55% in size; note: potency is the fitted concentration of half-maximal effect
Procedure, shortened: as §1

[8] = qHTS of pediatric cancer cell lines to identify multiple opportunities for drug repurposing: Primary screen for BT-12 cells (AID 1347101); conditions: BT-12 viability, CellTiter-Glo luminescence, 48 h; series mostly up to 57.3 µM; note: nearly all actives have a fitted effect of over 25% in size; note: potency is the fitted concentration of half-maximal effect
Procedure, shortened: as §2

[9] = qHTS of pediatric cancer cell lines to identify multiple opportunities for drug repurposing: Primary screen for LAN-5 cells (AID 1347100); conditions: LAN-5 neuroblastoma viability, CellTiter-Glo luminescence, 48 h; series mostly up to 46 µM; note: potency is the fitted concentration of half-maximal effect
Procedure, shortened: as §3

Row | Structure (SMILES) | Potency [1] | Potency [2] | Potency [3] | Potency [4] | Potency [5] | Potency [6] | Potency [7] | Potency [8] | Potency [9]
1 | O=C1CN2Cc3c(ccc(Cl)c3Cl)N=C2N1 | inactive | 21.7 µM (active) | inactive | inactive | – | – | – | – | –
2 | O=C(NC[C@H](O)CO)c1ccncc1Nc1ccc(I)cc1F | inactive | inactive | inactive | inactive | 10.5 µM (active) | inactive | – | – | –
3 | COc1ccc2nc3cc(Cl)ccc3c(Nc3cc(CN4CCCC4)c(O)c(CN4CCCC4)c3)c2n1 | inactive | – | inactive | inactive | inactive | inactive | – | – | –
4 | CN1CC(=O)NC1=NC(=O)Nc1cccc(Cl)c1 | 4.69 µM (active) | – | inactive | inactive | inactive | – | inactive | – | –
5 | CC(C)c1onc(-c2c(Cl)cccc2Cl)c1COc1ccc(C=Cc2cccc(C(=O)O)c2)c(Cl)c1 | inactive | 30.6 µM (active) | – | inactive | – | – | – | – | –
6 | C[C@@H]1[C@H](O)[C@@H](C)C=CC=CC=CC=CC=CC=CC=C[C@H](O[C@@H]2O[C@H](C)[C@H](O)[C@H](N)[C@@H]2O)C[C@@H]2O[C@](O)(C[C@@H](O)C[C@@H](O)[C@H](O)CC[C@@H](O)C[C@@H](O)CC(=O)O[C@H]1C)C[C@H](O)[C@@H]2C(=O)O | 0.166 µM (active) | – | inactive | inactive | inactive | 0.418 µM (active) | 0.743 µM (active) | inactive | –
7 | Oc1ccc(C=Cc2cc(O)cc(O)c2)cc1 | 20.9 µM (active) | – | inactive | inactive | inactive | inactive | – | – | –
8 | c1ccc(CNc2nc(N3CCOc4ccccc43)nc3c2CCCC3)cc1 | 23.5 µM (active) | – | inactive | inactive | – | inactive | inactive | – | –
9 | CN1[C@H]2CC[C@H]1CC(OC(=O)c1c[nH]c3ccccc13)C2 (some centres not stated) | 23.5 µM (active) | – | inactive | inactive | – | inactive | inactive | inactive | –
10 | CC(C)C[C@H](NC(=O)c1cc2ccccc2s1)C(=O)N1CCN(C(=O)[C@H](CO)NS(=O)(=O)c2ccc(Cl)cc2Cl)CC1 | 23.5 µM (active) | 21.7 µM (active) | – | – | – | – | 29.6 µM (active) | 0.001 µM (active) | –
11 | Nc1ncnc2c1ncn2[C@@H]1O[C@H](CO)[C@@H](O)[C@@H]1O | 0.833 µM (active) | 3.85 µM (active) | 3.72 µM (active) | inactive | 1.87 µM (active) | – | 1.66 µM (active) | 6.11 µM (active) | –
12 | Cc1nc(NC(=O)N2CCC[C@@H]2C(N)=O)sc1-c1csc(C(C)(C)C)n1 | 5.9 µM (active) | 1.72 µM (active) | 5.9 µM (active) | – | 7.43 µM (active) | 14.8 µM (active) | 1.66 µM (active) | – | –
13 | CN1CCC[C@H]1CCO[C@](C)(c1ccccc1)c1ccc(Cl)cc1 | 20.9 µM (active) | – | inactive | inactive | inactive | inactive | 37.2 µM (active) | inactive | –
14 | CC1(C)C(N(O)C(=O)Nc2ccc(Cl)cc2)N(c2ccc(Cl)cc2)C(=O)N1CC(=O)NN=CC=Cc1ccc([N+](=O)[O-])o1 (configuration not stated) | 20.9 µM (active) | – | – | – | – | – | 29.6 µM (active) | – | –
15 | Cc1ccccc1-n1c(Cn2nc(-c3cccc(O)c3)c3c(N)ncnc32)nc2cccc(C)c2c1=O | 0.833 µM (active) | 0.0385 µM (active) | – | – | – | inactive | 0.118 µM (active) | – | –
16 | N#CC1(c2cccc(C(=O)Nc3cc(Oc4ccc5nc(NC(=O)C6CC6)sc5n4)ccc3F)c2Cl)CC1 | inactive | 19.3 µM (active) | – | inactive | – | – | – | – | –
17 | CCN(CC)CCCCNc1nc2cc(Cl)c(Cl)cc2nc1-c1ccc(-c2cccs2)s1 | – | 19.3 µM (active) | 18.7 µM (active) | – | 18.7 µM (active) | – | 18.7 µM (active) | – | 26.4 µM (active)
18 | NS(=O)(=O)c1cc(Cl)c(Cl)c(S(N)(=O)=O)c1 | – | inactive | inactive | inactive | inactive | inactive | inactive | inactive | inactive
19 | Cc1cnc(-c2cc(N3CCN(C(=O)CCS(C)(=O)=O)CC3)ncc2Cl)c(C)c1 | – | – | inactive | inactive | inactive | inactive | – | inactive | inactive
20 | CCC[C@H](Nc1nc(-c2ccc(NC(=O)NCC)c(OC)c2)ncc1C)c1cccnc1 | – | 0.0137 µM (active) | inactive | inactive | inactive | inactive | – | 0.0109 µM (active) | 0.0105 µM (active)

Row | Structure (SMILES) | Potency [1] | Potency [2] | Potency [3] | Potency [4] | Potency [5] | Potency [6] | Potency [7] | Potency [8] | Potency [9]
21 | COc1ccc2c(c1)CC[C@H]1[C@@H]2CC[C@]2(C)[C@@H](NCCCCCCN3C(=O)C=CC3=O)CC[C@H]12 | – | – | inactive | inactive | inactive | – | inactive | – | inactive
22 | Nc1ncnc2c1c(-c1cccc(OCc3ccccc3)c1)cn2C1CC(CN2CCC2)C1 (configuration not stated) | – | 0.968 µM (active) | – | inactive | inactive | – | 7.43 µM (active) | – | 4.69 µM (active)
23 | CC1=C[C@@H]2[C@@H]([C@@H](O)C[C@@]3(C)[C@H]2C[C@@H](C)[C@]3(O)C(=O)CO)[C@@]2(C)Cc3cnn(-c4ccccc4)c3C=C12 | – | – | – | inactive | inactive | – | 29.6 µM (active) | – | 23.5 µM (active)
24 | CN(CC=CC#CC(C)(C)C)Cc1cccc2ccccc12 | – | inactive | inactive | inactive | inactive | inactive | inactive | – | inactive
25 | COc1cc2c(cc1OC)[C@@H]1Cc3ccc(OC)c(OC)c3CN1CC2 | – | inactive | inactive | inactive | inactive | inactive | inactive | – | 10.5 µM (active)
26 | Cc1ccc2c(c1)c1c(n2CCc2ccc(C)nc2)CCN(C)C1 | – | – | inactive | inactive | inactive | inactive | inactive | inactive | inactive
27 | O=c1cc(-c2ccc(O)c(O)c2)oc2cc(O)cc(O)c12 | – | – | inactive | – | inactive | inactive | inactive | inactive | inactive
28 | O=S(=O)(NCCNCC=Cc1ccc(Br)cc1)c1cccc2cnccc12 | – | 7.69 µM (active) | 14.8 µM (active) | inactive | 16.6 µM (active) | – | 18.7 µM (active) | 21.7 µM (active) | 20.9 µM (active)
29 | CN(C)CCCNC(=O)c1ccc(-c2cc(O)c3ncccc3c2)cc1 | – | – | inactive | – | inactive | – | – | – | inactive
30 | CC[C@H](NC(=O)[C@H](C)NC)C(=O)N1C[C@@H](O)C[C@H]1Cc1c(-c2[nH]c3cc(F)ccc3c2C[C@H]2C[C@H](O)CN2C(=O)[C@H](CC)NC(=O)[C@H](C)NC)[nH]c2cc(F)ccc12 | – | 0.432 µM (active) | – | – | inactive | inactive | – | 0.273 µM (active) | 0.372 µM (active)
31 | CCCCCCCCCCCCCCCC(=O)O[C@H]1[C@@H](O)[C@@H](O)[C@@H]([C@H](NC(=O)[C@@H]2C[C@@H](CCC)CN2C)[C@H](C)Cl)O[C@@H]1SC | – | inactive | inactive | inactive | – | inactive | – | inactive | inactive
32 | CCC[C@@H](NC(=O)[C@@H]1[C@H]2CCC[C@@H]2CN1C(=O)[C@@H](NC(=O)[C@@H](NC(=O)c1cnccn1)C1CCCCC1)C(C)(C)C)C(=O)C(=O)NC1CC1 | inactive | – | inactive | inactive | – | inactive | – | – | –
33 | CNC(=O)[C@H](Cc1ccccc1)NC(=O)[C@H](CC(C)C)[C@H](CSc1cccs1)C(=O)NO | – | – | inactive | inactive | inactive | – | – | – | inactive
34 | O=S(=O)(O)c1ccc2cc(N=Nc3cc(S(=O)(=O)O)c4cccnc4c3O)ccc2c1 | – | – | – | – | – | – | – | – | inactive
35 | Nc1ccn([C@@H]2O[C@H](CO)[C@@H](O)[C@H]2O)c(=O)n1 | – | 13.7 µM (active) | inactive | inactive | inactive | inactive | inactive | – | 0.0935 µM (active)
36 | O=C(c1ccc(C=Cc2n[nH]c3ccccc23)cc1)N1CCNCC1 | – | – | – | inactive | inactive | – | – | – | 0.833 µM (active)
37 | COc1cc2c(cc1OC)CC(=O)N(CCCN(C)C[C@H]1Cc3cc(OC)c(OC)cc31)CC2 | – | – | inactive | inactive | inactive | inactive | – | – | inactive
38 | CC1(C)CC(=O)c2c(C(F)(F)F)nn(-c3ccc(C(N)=O)c(NC4CCC(O)CC4)c3)c2C1 (configuration not stated) | – | 0.306 µM (active) | – | – | 0.264 µM (active) | – | 0.0743 µM (active) | – | 0.148 µM (active)
39 | CN1C(=O)C(Cc2c[nH]c3ccccc23)NC1=S (configuration not stated) | – | – | inactive | inactive | inactive | inactive | inactive | inactive | inactive
